Laboratory results taken from the antibiotic and cytotoxicity screens of Wong et al. (2023).
Out of some 39,000 compounds screened, about 1,500 (3.8%) were called active. The full list was thinned out, with actives kept by preference.

The compounds below were run on HSkMC (human skeletal muscle cells) (assay: cytotoxicity call (relative viability < 0.9)). Conditions: 10 µM.

Row | Compound | cytotoxicity call
1 | CO[C@H]1O[C@H](CO)[C@@H](OC(=O)Nc2ccc3c(c2)OCO3)[C@H](OC(=O)Nc2ccc3c(c2)OCO3)[C@@H]1OC(=O)Nc1ccc2c(c1)OCO2 | inactive
2 | O=C(C[C@@H]1CC[C@H]2[C@@H](COC[C@H](O)CN2C(=O)c2cccnc2)O1)NCc1ccc(-c2ccccc2)cc1 | inactive
3 | C[C@H]1CCCCO[C@H](CN(C)C(=O)Nc2cccc3ccccc23)[C@@H](C)CN([C@@H](C)CO)C(=O)c2cc(NS(=O)(=O)c3cccs3)ccc2O1 | inactive
4 | COc1ccc(CN(C)C[C@H]2OCCCC[C@H](C)Oc3ccc(NC(=O)c4ccccc4)cc3C(=O)N([C@@H](C)CO)C[C@H]2C)cc1 | inactive
5 | C[C@H]1CCCCO[C@H](CN(C)Cc2ccc(Cl)c(Cl)c2)[C@@H](C)CN([C@@H](C)CO)C(=O)c2cc(NC(=O)c3ccccc3)ccc2O1 | active
6 | O=C(C[C@@H]1C[C@H]2c3cc(NC(=O)Nc4ccc(C(F)(F)F)cc4)ccc3O[C@H]2[C@H](CO)O1)NCc1cc(F)ccc1F | inactive
7 | Cc1ccc(S(=O)(=O)N(C)C[C@H]2OCCCC[C@H](C)Oc3ccc(NC(=O)Nc4ccc(C(F)(F)F)cc4)cc3C(=O)N([C@H](C)CO)C[C@H]2C)cc1 | inactive
8 | C[C@@H]1CN([C@H](C)CO)C(=O)Cc2cc(NC(=O)Cc3cn(C)c4ccccc34)ccc2O[C@H]1CN(C)Cc1ccc(Cl)c(Cl)c1 | active
9 | C[C@@H]1CN([C@@H](C)CO)C(=O)Cc2cc(NC(=O)Nc3ccc(C(F)(F)F)cc3)ccc2O[C@@H]1CN(C)C(=O)Nc1ccccc1 | active
10 | C[C@@H]1CN([C@@H](C)CO)C(=O)Cc2cc(NC(=O)Cn3cnnn3)ccc2O[C@H]1CN(C)S(=O)(=O)c1cn(C)cn1 | inactive
11 | C[C@H](CO)N1C[C@H](C)[C@H](CN(C)Cc2ccc(Cl)c(Cl)c2)Oc2ccc(NC(=O)Cc3ccccc3)cc2CC1=O | inactive
12 | C[C@@H]1CN([C@H](C)CO)C(=O)CCCn2cc(nn2)CO[C@H]1CN(C)S(=O)(=O)c1cn(C)cn1 | inactive
13 | Cc1ccc(S(=O)(=O)N(C)C[C@H]2Oc3ccc(NS(=O)(=O)c4ccc(F)cc4)cc3C(=O)N([C@H](C)CO)C[C@H]2C)cc1 | inactive
14 | C[C@@H]1CCCCO[C@@H](CN(C)C(=O)c2ccccc2)[C@H](C)CN([C@H](C)CO)C(=O)c2cc(NC(=O)Nc3ccc(C(F)(F)F)cc3)ccc2O1 | inactive
15 | Cc1noc(C)c1NC(=O)Nc1cccc2c1O[C@@H](CN(C)C(=O)Nc1cccc3ccccc13)[C@@H](C)CN([C@@H](C)CO)C2=O | inactive
16 | C[C@H](CO)N1C[C@H](C)[C@@H](CN(C)Cc2ccc(-c3ccccc3)cc2)OCc2ccccc2-c2c(n(C)c3ccccc23)C1=O | inactive
17 | C[C@@H]1CN([C@@H](C)CO)C(=O)c2cc(NS(=O)(=O)c3ccccc3)ccc2O[C@@H]1CN(C)Cc1ccc(-c2ccccc2)cc1 | active
18 | CNC(=O)c1ccc(Nc2ncc(C(F)(F)F)c(NCc3nccnc3N(C)S(C)(=O)=O)n2)cc1 | active
19 | C[C@@H]1CCCCO[C@@H](CN(C)C(=O)c2ccccc2)[C@@H](C)CN([C@@H](C)CO)C(=O)c2cc(NC(=O)CCC(F)(F)F)ccc2O1 | inactive
20 | COc1ccc(S(=O)(=O)N(C)C[C@H]2Oc3ccc(NC(=O)Cn4cnnn4)cc3CC(=O)N([C@H](C)CO)C[C@@H]2C)cc1 | inactive

Row | Compound | cytotoxicity call
21 | C[C@@H]1CN([C@@H](C)CO)C(=O)c2cccc(NC(=O)Nc3ccc(F)cc3)c2O[C@H]1CN(C)Cc1ccc(Cl)c(Cl)c1 | inactive
22 | C[C@@H]1CCCCO[C@@H](CN(C)CC2CC2)[C@H](C)CN([C@H](C)CO)C(=O)c2cc(NC(=O)Nc3ccc(C(F)(F)F)cc3)ccc2O1 | inactive
23 | C[C@H](CO)N1C[C@H](C)[C@@H](CN(C)Cc2ccc(Oc3ccccc3)cc2)Oc2c(NC(=O)Cc3ccccc3)cccc2C1=O | inactive
24 | C[C@H](CO)N1C[C@H](C)[C@@H](CN(C)S(=O)(=O)c2cn(C)cn2)OCCCC[C@H](C)Oc2ccc(NC(=O)Nc3ccc(C(F)(F)F)cc3)cc2C1=O | active
25 | C[C@H](CO)N1C[C@H](C)[C@H](CN(C)C(=O)Nc2ccc3c(c2)OCO3)OCCCC[C@H](C)Oc2ccc(NC(=O)NC3CCCCC3)cc2C1=O | inactive
26 | CC(C)(C)OC(=O)NCCOCCOCCOc1ccc(N(C(=O)CCl)[C@@H](C(=O)NCCc2ccccc2)c2cccs2)cc1Cl | active
27 | C=CC[C@H](CC(=O)N(CCO)Cc1ccccc1)C(=O)N[C@H](COC(=O)[C@@H](CC=C)CC(=O)OC(C)(C)C)Cc1c[nH]c2ccccc12 | inactive
28 | Cc1ccc(S(=O)(=O)N(C)C[C@@H]2Oc3ccc(NS(=O)(=O)c4cn(C)cn4)cc3C(=O)N([C@@H](C)CO)C[C@@H]2C)cc1 | inactive
29 | C=CCn1c(=O)c2cnc(Nc3ccc(N4CCN(C)CC4)cc3)nc2n1-c1cccc(C(C)(C)O)n1 | inactive
30 | C[C@@H]1CN([C@H](C)CO)C(=O)c2c(c3ccccc3n2C)-c2ccccc2CO[C@@H]1CN(C)Cc1ccc(C(F)(F)F)cc1 | active
31 | C[C@H](CO)N1C[C@H](C)[C@@H](CN(C)CC2CCOCC2)Oc2cc(C#Cc3ccccc3F)ccc2S1(=O)=O | inactive
32 | Oc1ccc(O)cc1 | inactive
33 | C[C@@H]1CCCCO[C@@H](CN(C)CC2CCCCC2)[C@@H](C)CN([C@H](C)CO)C(=O)c2cc(NC(=O)Nc3ccc(F)cc3)ccc2O1 | inactive
34 | C[C@@H]1CCCCO[C@@H](CN(C)Cc2ccncc2)[C@H](C)CN([C@H](C)CO)C(=O)c2cc(NC(=O)Cc3ccccc3)ccc2O1 | inactive
35 | C[C@@H]1CCCCO[C@H](CN(C)S(C)(=O)=O)[C@@H](C)CN([C@@H](C)CO)C(=O)c2cc(NS(=O)(=O)c3ccccc3)ccc2O1 | inactive
36 | Cc1ccc(S(=O)(=O)Nc2ccc3c(c2)C(=O)N([C@H](C)CO)C[C@H](C)[C@H](CN(C)S(C)(=O)=O)O3)cc1 | inactive
37 | C[C@@H]1CN([C@H](C)CO)C(=O)c2cccc(NC(=O)Nc3ccc(C(F)(F)F)cc3)c2O[C@H]1CN(C)Cc1ccccc1 | inactive
38 | Nc1ccc2oc3c(c2c1)CCCC3 | inactive
39 | CN1C(=O)[C@@H]2[C@H](N=CN2CCCO)N(C)C1=O | inactive
40 | C[C@@H]1CN([C@H](C)CO)C(=O)Cc2cc(NC(=O)Nc3ccc(C(F)(F)F)cc3)ccc2O[C@H]1CN(C)C(=O)Nc1cccc2ccccc12 | inactive

Row | Compound | cytotoxicity call
41 | CC(C)=CCCC(C)(O)C1CC=C(C)CC1 (centres undefined) | active
42 | C[C@H](CO)N1C[C@H](C)[C@H](CN(C)Cc2ccc(C(=O)Nc3ccccc3N)cc2)Oc2ccc(NC(=O)Cc3cn(C)c4ccccc34)cc2CC1=O | active
43 | C[C@H]1CN([C@@H](C)CO)C(=O)c2cc(NC(=O)Nc3ccccc3)ccc2O[C@H]1CN(C)C(=O)Nc1ccc(C(F)(F)F)cc1 | inactive
44 | COc1ccc(NC(=O)N(C)C[C@@H]2OCc3ccccc3-c3c(n(C)c4ccccc34)C(=O)N([C@H](C)CO)C[C@H]2C)cc1 | inactive
45 | COc1cccc(NC(=O)C[C@H]2CC[C@H]3[C@H](COc4ccc(NC(=O)C5CCOCC5)cc4C(=O)N3C)O2)c1 | inactive
46 | C[C@@H]1CN([C@H](C)CO)C(=O)c2cccc(NC(=O)NC3CCCCC3)c2O[C@@H]1CN(C)C(=O)Nc1ccc(C(F)(F)F)cc1 | inactive
47 | C[C@@H]1CN([C@H](C)CO)C(=O)Cc2cc(NC(=O)Nc3ccc(C(F)(F)F)cc3)ccc2O[C@@H]1CN(C)Cc1ccc(C(F)(F)F)cc1 | active
48 | O=C1O[C@H](c2ccccc2)[C@H](c2ccccc2)N2[C@H]1[C@@H](C(=O)NC[C@@H](O)c1ccccc1)[C@]1(C(=O)Nc3ccc(C#CC4=CCCCC4)cc31)[C@H]2c1ccccc1OCCO | active
49 | C[C@@H]1CN([C@H](C)CO)S(=O)(=O)c2ccc(C#Cc3ccc(F)cc3)cc2O[C@H]1CN(C)C(=O)CN(C)C | inactive
50 | Cc1ccc(S(=O)(=O)N(C)C[C@H]2Oc3cc(C#Cc4ccncc4)ccc3S(=O)(=O)N([C@H](C)CO)C[C@@H]2C)cc1 | inactive
51 | Cn1cnc(S(=O)(=O)N2C[C@@H](O)COC[C@H]3O[C@@H](CC(=O)NC4CCCC4)CC[C@@H]32)c1 | inactive
52 | CC(C)c1onc(-c2c(Cl)cccc2Cl)c1COc1ccc(C=Cc2cccc(C(=O)O)c2)c(Cl)c1 | inactive
53 | Cc1noc(C)c1NC(=O)Nc1ccc2c(c1)C(=O)N([C@H](C)CO)C[C@@H](C)[C@H](CN(C)Cc1ccc(C(=O)O)cc1)OCCCC[C@@H](C)O2 | inactive
54 | C[C@@H]1CN([C@H](C)CO)C(=O)c2cc(NS(=O)(=O)c3cccs3)ccc2O[C@@H](C)CCCCO[C@@H]1CN(C)C(=O)c1ccccc1 | inactive
55 | C[C@H](CO)N1C[C@H](C)[C@@H](CN(C)Cc2ccccc2)Oc2c(NC(=O)Nc3ccc(C(F)(F)F)cc3)cccc2C1=O | inactive
56 | C=CCNC(=O)[C@@H]1[C@H]2C(=O)O[C@H](c3ccccc3)[C@H](c3ccccc3)N2[C@H](c2ccc(OCCO)cc2)[C@@]12C(=O)N(C(=O)OCCOC)c1ccc(C#Cc3ccc(OC)cc3)cc12 | inactive
57 | C[C@H](CO)N1C[C@H](C)[C@@H](CN(C)Cc2ccc(C(F)(F)F)cc2)Oc2ccc(NC(=O)Cc3cn(C)c4ccccc34)cc2C1=O | inactive
58 | C[C@@H](O)C#Cc1ccc2c(c1)O[C@H](CN(C)C(=O)Cc1ccccn1)[C@@H](C)CN([C@@H](C)CO)S2(=O)=O | inactive
